The results in this text go back to the supplement of paper PMC6555819.

What all share (experiment): PBM binding z-score (relative to random genomic background probes); higher = stronger binding; sequences stand for … in GC…GCGATTGACAGCGTAGAATGAAGG
In experiment [1] the test system is FXR:RXRa (NR concentration 270 nM, RXRa partner concentration 90 nM). The essentials: (§1)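 Each nuclear receptor dimer, without ligand, was incubated for 1 h on custom Agilent 4×180K protein-binding microarrays. Binding was detected with antibodies against each partner (one per run), and scanned fluorescence was regression-normalized. The binding z-scores are referenced to random human genomic background probes.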

Experiment [2] relates to LXRa:RXRa (NR concentration 270 nM, RXRa partner concentration 90 nM). The essentials:
as §1

The subject of experiment [3] is LXRa homodimer (NR concentration 270 nM). The essentials:
as §1

Experiment [4] relates to LXRb:RXRa (NR concentration 270 nM, RXRa partner concentration 90 nM). The essentials: as §1
Experiment [5] concerns LXRb homodimer (NR concentration 270 nM). The essentials: as §1
Experiment [6] relates to PPARa:RXRa (NR concentration 270 nM, RXRa partner concentration 90 nM). The essentials: as §1
The test system of experiment [7] is PPARg:RXRa (NR concentration 180 nM, RXRa partner concentration 90 nM). The essentials:
as §1

Experiment [8] has as its system PPARg:RXRa 270nM:90nM, anti-RXR (NR concentration 270 nM, RXRa partner concentration 90 nM). The essentials: as §1
Experiment [9] relates to PPARg:RXRa 30nM:10nM, anti-RXR (NR concentration 30 nM, RXRa partner concentration 10 nM). The essentials:
as §1

The test system of experiment [10] is PPARg:RXRa 90nM:30nM, anti-RXR (NR concentration 90 nM, RXRa partner concentration 30 nM). The essentials:
as §1

The test system of experiment [11] is PPARg:RXRa DBDmut IVT, anti-RXR (DBD mutation: RXRa K156A/R161A, NR concentration 270 nM, RXRa partner concentration 90 nM). The essentials: as §1
Experiment [12] has as its system PPARg:RXRa IVT, anti-PPARg (NR concentration 270 nM, RXRa partner concentration 90 nM). The essentials:
as §1

The subject of experiment [13] is PPARg DBDmut:RXRa IVT, anti-PPARg (DBD mutation: PPARg1 K132A/R137A, NR concentration 270 nM, RXRa partner concentration 90 nM). The essentials:
as §1

Experiment [14] concerns PPARg DBDmut IVT, anti-PPARg (DBD mutation: PPARg1 K132A/R137A, NR concentration 270 nM). The essentials: as §1
Experiment [15] relates to PPARg homodimer (NR concentration 180 nM). The essentials: as §1
The subject of experiment [16] is PXR:RXRa (NR concentration 270 nM, RXRa partner concentration 90 nM). The essentials: as §1
Experiment [17] concerns PXR homodimer (NR concentration 270 nM). The essentials: as §1
Experiment [18] deals with RARa:RXR (NR concentration 270 nM, RXRa partner concentration 90 nM). The essentials: as §1
Experiment [19] has as its system RARa homodimer (NR concentration 270 nM). The essentials: as §1
For experiment [20], the system named is RARb:RXRa (NR concentration 270 nM, RXRa partner concentration 90 nM). The essentials: as §1

Regarding CCTACTGGGCCATTAGGTCATTGATATCAACGTT, the PBM binding z-score is 1.06 in experiment [1]; 0.977 in experiment [2]; 0.832 in experiment [3]; 1.24 in experiment [4]; -0.52 in experiment [5]; 2.76 in experiment [6]. Moreover, the PBM binding z-score was 3.46 in experiment [7]; 3.68 in experiment [8]; 1.32 in experiment [9]; 3.03 in [10]; 5.31 in [11]; 5.88 in experiment [12]. The PBM binding z-score in experiment [13] is 0.577; in [14] it was 0.445; in experiment [15], 1.02; in experiment [16], 1.13; in experiment [17], 0.202; in experiment [18], 1.72. For the same sequence, the PBM binding z-score was 0.45 in [19] and 2.09 in experiment [20].
As for TCTGCTCGGTCAACGATGGTCAGCTAATCTGCTA, the PBM binding z-score in experiment [1] was 0.568; in [2], 0.372; in experiment [3], -0.251; in [4] it was -0.449; in experiment [5], -0.425; in experiment [6] it was 0.275. The PBM binding z-score in experiment [7] is -0.279; in [8], 0.898; in [9], 1.25; in experiment [10] it was 1.09; in [11], 1.1; in experiment [12], 1.1. Further, the PBM binding z-score is -0.37 in experiment [13]; -0.828 in experiment [14]; -0.45 in [15]; -0.246 in [16]; -1.09 in experiment [17]; -0.0627 in experiment [18]. For the same sequence, the PBM binding z-score in [19] was -0.906; in experiment [20], 2.59.
Take GGAACGAGGGCATTCGAGTGGATAGCATGGCGAT: the PBM binding z-score in experiment [1] was 0.825; in [2], 0.32; in experiment [3], -0.525; in experiment [4], -0.0544; in experiment [5] it was -0.833; in experiment [6], 1.13. The PBM binding z-score in [7] was 0.858; in experiment [8], 0.594; in experiment [9] it was -0.34; in [10], -0.0101; in experiment [11], 2.7; in experiment [12], 1.91. The PBM binding z-score in experiment [13] was 0.297; in experiment [14], -0.551; in [15] it was -0.225; in [16], 0.6; in [17] it was -0.278; in experiment [18] it was 0.17. The PBM binding z-score in experiment [19] was -0.0575; in experiment [20], 1.74.
As for CGTCCAAGGTCAATGCTAGTTCAGTGAAAGCATT, the PBM binding z-score in experiment [1] came to 7.07; in experiment [2], 4.94; in experiment [3], 1.4; in experiment [4], 3.86; in [5], 0.707; in [6], 4.84. Moreover, the PBM binding z-score in experiment [7] stood at 3.72; in [8], 4.27; in experiment [9] it was 1.01; in experiment [10] it was 2.95; in experiment [11], 2.97; in experiment [12], 3.31. In addition, the PBM binding z-score came out at 1.63 in experiment [13]; 0.145 in experiment [14]; 3.77 in experiment [15]; 5.51 in experiment [16]; 2.79 in experiment [17]; 4.79 in experiment [18]. Besides, the PBM binding z-score was found to be 0.972 in experiment [19] and 5.1 in [20].
In the case of GGGACGAGGGCAAAGTTGATAGCATCTGTCGACG, the PBM binding z-score was 1.7 in experiment [1]; 1.11 in [2]; -0.058 in experiment [3]; 1.41 in experiment [4]; 0.182 in [5]; 3.68 in experiment [6]. Also, the PBM binding z-score in experiment [7] was 6.58; in experiment [8], 6.7; in experiment [9] it was 5.3; in experiment [10] it was 6.62; in [11], 2.42; in experiment [12] it was 3.76. The PBM binding z-score in experiment [13] worked out at 0.246; in [14] it was 0.748; in experiment [15], 1.07; in [16], 1.44; in [17], 0.491; in experiment [18], 1.48. Besides, the values for the PBM binding z-score in experiment [19] and in experiment [20] were 0.362 and 2.46, respectively.
For the sequence CCTAGCCGGCCAGGGTCACTCAAGCATTTCGCTT, the PBM binding z-score in experiment [1] is 2.27; in [2], 1.64; in experiment [3], -0.316; in experiment [4], 2.03; in [5] it was -0.922; in [6] it was 2.97. Besides, the PBM binding z-score in experiment [7] is 0.0332; in [8], 0.958; in experiment [9], -0.474; in experiment [10] it was 0.121; in experiment [11], -0.601; in experiment [12] it was 0.147. The PBM binding z-score was -1.32 in [13]; -1.69 in [14]; 0.756 in experiment [15]; 2.84 in [16]; -0.583 in [17]; 3.45 in experiment [18]. The values for the PBM binding z-score in experiment [19] and in experiment [20] were -0.658 and 2.56, respectively.
Take CCAGACAGGTCAAAGGTAACTCAGTCTGGTACGC: the PBM binding z-score in experiment [1] came out at 6.4; in experiment [2] it was 4.97; in experiment [3], 0.903; in experiment [4], 4.17; in experiment [5], 0.453; in experiment [6] it was 5.83. For the same sequence, the PBM binding z-score in experiment [7] was 7.89; in [8], 7.43; in [9], 6.13; in experiment [10], 8.02; in experiment [11], 3.48; in [12], 3.96. Moreover, the PBM binding z-score in experiment [13] was -0.0161; in experiment [14], 0.672; in experiment [15], 2.75; in experiment [16] it was 4.5; in experiment [17] it was 0.483; in [18], 6.08. For the same sequence, the PBM binding z-score in experiment [19] is 0.857; in [20] it was 4.52.
